# Assay results from PubChem BioAssay.
# Active and inactive are the calls of the source. Unless noted, no rule for the calls is given here.
# Key:
# [1] = test system: Wnt5a (protein binding on small-molecule microarray); experiment: Wnt5a binders on small-molecule microarray, primary screen, biophysical, 635/667 nm fluorescence (AID 1142); settings: 635 nm fluorescence, higher = more signal;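 also: fluorescence read at 667 nm with signal to noise per printed feature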
# [2] = cell viability in Huh7 cells, primary screen, cytotoxicity control for HCV replication inhibitor project, CellTiter-Glo luminescence, basal, 48 h (AID 1143); settings: Huh7 HCV replicon, higher = more signal, called active from +8 up or from −8 down;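 also: Huh7 hepatoma cells carrying a hepatitis C replication reporter with no stimulus; test concentration not given here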
# [3] = P. aeruginosa biofilm formation inhibitors, primary screen, PAO1 strain, BacTiter-Glo luminescence, LB-PBS (AID 1144); settings: 12 h, higher = more signal
# [4] = CREB reporter modulators without forskolin, primary screen, cell-based, PC12, CRE-LacZ reporter, unstimulated (AID 1145); settings: no forskolin, luminescence, 4.5 h, higher = more signal, called active from +8 up or from −8 down
# [5] = CREB reporter modulators under forskolin, primary screen, cell-based, PC12, CRE-LacZ reporter, forskolin-stimulated (AID 1146); settings: luminescence, 4.5 h, higher = more signal, called active from +8 up or from −8 down;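 also: PC12 cells with 6xCRE LacZ reporter stimulated by forskolin 10 µM; beta-galactosidase reporter signal reflecting CREB driven transcription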
# [6] = target: Streptavidin (Streptomyces avidinii) (UniProt P22629); experiment: streptavidin binders on small-molecule microarray, primary screen, artefact control for SMM compound annotation, biophysical, 635/667 nm fluorescence (AID 1147); settings: streptavidin binding, higher = more signal;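 also: signal reflects streptavidin binding to arrayed compounds as a control protein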
# [7] = small-molecule binders of probe aInhba, primary screen, biochemical, small-molecule microarray, 635/667 nm fluorescence (AID 1148); settings: higher = more signal;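 also: score merges 667nm spot fluorescence with signal-to-noise for antibody binding to printed compounds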
# [8] = target: Torsin-1A (Homo sapiens) (UniProt O14656); experiment: torsin A binders from cell lysate, primary screen, small-molecule microarray, wild-type, 635/667 nm (AID 1149); settings: COS7 hTOR1A-WT lysate, 635 nm fluorescence, higher = more signal
# [9] = target: Torsin-1A (Homo sapiens) (UniProt O14656); experiment: small-molecule binders of mutant TOR1A in lysate, primary screen, cell lysate, small-molecule microarray, COS7 lysate, 635/667 nm fluorescence (AID 1150); settings: COS7 hTOR1A mutant lysate, 635 nm fluorescence, higher = more signal;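 also: score pools 667 nm emission and signal to noise measuring lysate protein binding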
# [10] = test system: Sonic hedgehog protein (Shh); experiment: small-molecule binders of Shh protein, primary screen, biochemical, small-molecule microarray, 635/667 nm fluorescence (AID 1151); settings: small-molecule microarray binding, 635 nm fluorescence; higher = more signal;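 also: Shh protein binding to compounds spotted on small-molecule microarray slides; score combines spot fluorescence intensity with signal-to-noise across triplicate slides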
# [11] = E. coli DRC41 culture turbidity changes, primary screen, E. coli filamentation inducer project, strain DRC41, OD650, 48 h (AID 1152);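 also: E. coli MC1000 strain DRC41 lacking acrAB efflux pump and sulA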; settings: E. coli DRC41 (acrAB sulA), higher = more signal, called active from +8 up or from −8 down
# [12] = small-molecule binders of probe aLefty1, primary screen, biochemical, small-molecule microarray, 635/667 nm fluorescence (AID 1153); settings: higher = more signal;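 also: score merges spot fluorescence with signal-to-noise ratio from the scanned slide images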
# [13] = PSAC antagonists in infected red cells, primary screen, cell-based, P. falciparum Indochina, OD700, 1 h (AID 1154); settings: P. falciparum Indochina infected RBC osmotic lysis, higher = more signal, called active from +8 up or from −8 down
# [14] = PSAC antagonists in infected red cells, primary screen, cell-based, P. falciparum Indochina, OD700, 2 h (AID 1155);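 also: lysis reports solute entry through the parasite surface anion channel PSAC; channel blockers reduce lysis of infected cells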; settings: P. falciparum Indochina infected erythrocytes, osmotic lysis OD700; higher = more signal, called active from +8 up or from −8 down
# [15] = osmotic lysis modulators in infected erythrocytes, primary screen, PSAC antagonist project, cell-based, P. falciparum Indochina, OD700, 3 h (AID 1156); settings: higher = more signal, called active from +8 up or from −8 down
# [16] = PSAC antagonists in infected red cells, primary screen, cell-based, P. falciparum Indochina, OD700, 18 h (AID 1157); settings: P. falciparum Indochina infected erythrocytes, osmotic lysis OD700, 18 h; higher = more signal, called active from +8 up or from −8 down
# [17] = modulators of S6 phosphorylation in cells, primary screen, cell-based, A549, cytoblot, luminescence, serum-stimulated (AID 1158); settings: A549 phospho-S6 cytoblot, 5 h, higher = more signal;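 also: serum-stimulated A549 lung adenocarcinoma cells; signal is phosphorylated S6 detected by cytoblot immunostaining with HRP secondary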
# [18] = target: NADPH oxidase 2 (Homo sapiens) (UniProt P04839); experiment: NOX2-dependent H2O2 signal modulators, primary screen, NOX inhibitor project, cell-based, HEK293-NOX2, PMA-stimulated, Amplex Red fluorescence (AID 1159); settings: 45 min, higher = more signal, called active from +8 up or from −8 down; also: test concentration not given here
# [19] = target: NADPH oxidase 4 (Homo sapiens) (UniProt Q9NPH5); experiment: NOX4-dependent H2O2 signal modulators, primary screen, NOX inhibitor project, cell-based, HEK293-NOX4, tetracycline-induced, Amplex Red fluorescence (AID 1160); settings: 45 min, higher = more signal, called active from +8 up or from −8 down
# [20] = target: NADPH oxidase 5 (Homo sapiens) (UniProt Q96PH1); experiment: NOX5-dependent H2O2 signal modulators, primary screen, NOX inhibitor project, cell-based, HEK293-NOX5, Amplex Red fluorescence (AID 1161); settings: HEK293-NOX5, ionomycin, 45 min, higher = more signal
# Chain of NADPH oxidase 5 (Homo sapiens) (Q96PH1 whole entry, looked up): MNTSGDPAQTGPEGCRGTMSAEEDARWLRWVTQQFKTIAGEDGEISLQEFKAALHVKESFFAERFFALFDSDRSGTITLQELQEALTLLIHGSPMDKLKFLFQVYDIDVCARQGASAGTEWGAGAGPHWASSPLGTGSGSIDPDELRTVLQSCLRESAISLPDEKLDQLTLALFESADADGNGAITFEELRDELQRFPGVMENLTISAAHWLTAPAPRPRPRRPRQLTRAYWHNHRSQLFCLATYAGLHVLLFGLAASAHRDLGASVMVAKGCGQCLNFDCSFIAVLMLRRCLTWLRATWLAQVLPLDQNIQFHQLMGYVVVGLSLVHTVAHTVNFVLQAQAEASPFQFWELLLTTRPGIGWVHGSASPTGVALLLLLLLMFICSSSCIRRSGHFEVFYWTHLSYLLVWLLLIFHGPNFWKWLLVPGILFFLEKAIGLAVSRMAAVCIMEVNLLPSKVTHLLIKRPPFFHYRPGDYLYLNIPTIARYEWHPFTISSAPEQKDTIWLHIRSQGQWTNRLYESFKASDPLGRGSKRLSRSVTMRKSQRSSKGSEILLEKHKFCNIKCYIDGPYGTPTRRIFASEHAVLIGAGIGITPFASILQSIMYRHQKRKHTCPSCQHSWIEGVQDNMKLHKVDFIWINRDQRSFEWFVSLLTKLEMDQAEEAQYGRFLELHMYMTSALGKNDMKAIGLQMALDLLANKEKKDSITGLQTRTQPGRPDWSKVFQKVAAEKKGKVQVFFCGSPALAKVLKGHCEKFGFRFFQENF
# Chain of NADPH oxidase 4 (Homo sapiens) (Q9NPH5 whole entry, looked up): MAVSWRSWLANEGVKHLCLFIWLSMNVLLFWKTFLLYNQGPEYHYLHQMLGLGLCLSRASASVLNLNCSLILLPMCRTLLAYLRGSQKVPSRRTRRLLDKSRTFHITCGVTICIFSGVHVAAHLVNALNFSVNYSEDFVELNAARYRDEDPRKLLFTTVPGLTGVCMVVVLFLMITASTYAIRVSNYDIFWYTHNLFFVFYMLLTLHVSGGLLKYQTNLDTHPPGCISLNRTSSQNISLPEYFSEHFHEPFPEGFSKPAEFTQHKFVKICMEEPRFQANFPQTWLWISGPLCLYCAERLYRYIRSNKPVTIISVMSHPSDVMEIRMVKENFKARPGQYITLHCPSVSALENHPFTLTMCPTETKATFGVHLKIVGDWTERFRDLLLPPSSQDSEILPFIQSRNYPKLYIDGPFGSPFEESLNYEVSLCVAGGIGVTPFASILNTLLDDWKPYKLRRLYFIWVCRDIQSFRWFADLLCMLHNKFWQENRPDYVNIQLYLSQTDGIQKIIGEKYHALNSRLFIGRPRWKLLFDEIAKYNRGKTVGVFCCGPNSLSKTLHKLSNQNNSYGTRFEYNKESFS
# Chain of NADPH oxidase 2 (Homo sapiens) (P04839 whole entry, looked up): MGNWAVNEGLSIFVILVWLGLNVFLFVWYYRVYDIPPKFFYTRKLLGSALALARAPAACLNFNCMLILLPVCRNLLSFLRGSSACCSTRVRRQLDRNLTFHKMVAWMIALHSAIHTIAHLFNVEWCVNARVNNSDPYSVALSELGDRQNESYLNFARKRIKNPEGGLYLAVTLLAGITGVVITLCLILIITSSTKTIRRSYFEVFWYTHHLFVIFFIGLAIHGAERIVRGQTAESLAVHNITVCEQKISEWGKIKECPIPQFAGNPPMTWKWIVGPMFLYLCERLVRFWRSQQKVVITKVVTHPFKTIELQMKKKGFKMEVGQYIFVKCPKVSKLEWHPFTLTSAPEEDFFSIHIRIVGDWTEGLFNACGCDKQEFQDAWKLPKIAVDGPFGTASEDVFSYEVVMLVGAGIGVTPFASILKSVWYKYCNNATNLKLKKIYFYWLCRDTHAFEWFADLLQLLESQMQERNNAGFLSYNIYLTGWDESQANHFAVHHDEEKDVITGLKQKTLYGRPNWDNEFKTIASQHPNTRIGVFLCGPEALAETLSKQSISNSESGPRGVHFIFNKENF
# Chain of Torsin-1A (Homo sapiens) (O14656 whole entry, looked up): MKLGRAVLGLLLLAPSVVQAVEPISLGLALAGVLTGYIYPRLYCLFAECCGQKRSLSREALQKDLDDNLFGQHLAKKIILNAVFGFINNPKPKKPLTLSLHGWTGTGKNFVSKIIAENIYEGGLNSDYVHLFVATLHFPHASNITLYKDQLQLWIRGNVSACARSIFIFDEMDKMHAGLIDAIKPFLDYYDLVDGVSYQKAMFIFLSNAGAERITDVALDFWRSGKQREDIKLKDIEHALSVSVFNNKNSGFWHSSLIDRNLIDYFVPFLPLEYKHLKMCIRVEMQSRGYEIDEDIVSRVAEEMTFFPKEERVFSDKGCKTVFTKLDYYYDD
# Chain of Streptavidin (Streptomyces avidinii) (P22629 whole entry, looked up): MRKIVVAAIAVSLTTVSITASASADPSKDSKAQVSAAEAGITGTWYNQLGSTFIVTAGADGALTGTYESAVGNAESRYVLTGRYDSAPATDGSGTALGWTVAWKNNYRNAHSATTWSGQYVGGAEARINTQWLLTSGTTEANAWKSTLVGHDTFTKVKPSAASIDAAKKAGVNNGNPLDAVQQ
SMILES,composite z-score [1],z-score [2],z-score [3],z-score [4],z-score [5],composite z-score [6],composite z-score [7],composite z-score [8],composite z-score [9],composite z-score [10],z-score [11],composite z-score [12],z-score [13],z-score [14],z-score [15],z-score [16],z-score [17],z-score [18],z-score [19],z-score [20]
CC(C)N1C(=O)c2ccccc2[C@](C)(C(=O)NCCN2CCOCC2)[C@@H]1c1ccc(CO)cc1,-0.568,0.0068 (inactive),0.358 (inactive),0.585 (inactive),-0.875 (inactive),-0.854,-0.0719,0.0436,0.212,-0.776,-0.469 (inactive),0.0451,2.19 (inactive),0.0259 (inactive),0.914 (inactive),0.426 (inactive),-0.522,1.05 (inactive),0.627 (inactive),0.283
CCCCCCc1nc(-c2cc(C)c(OC)c(C)c2)cc2c1[Si](C(C)C)(C(C)C)OC2,-0.227,-2.72 (inactive),-0.661 (inactive),-0.0989 (inactive),0.0738 (inactive),0.0643,0.131,-0.646,-0.384,0.985,0.488 (inactive),0.147,0.827 (inactive),-0.0892 (inactive),0.193 (inactive),-0.351 (inactive),0.296,-5.61 (inactive),-1.72 (inactive),-3.75
C=CCN1C(=O)[C@]2(O[C@H](CCn3cc([C@H](O)c4ccccc4)nn3)[C@@H]([Si](C)(C)c3ccc(OC)cc3)[C@@H]2C)c2ccccc21,-0.336,-3.87 (inactive),-0.151 (inactive),2.23 (inactive),-0.979 (inactive),-0.957,-0.203,-0.704,-0.73,0.238,-0.554 (inactive),-0.0099,4.6 (inactive),1.02 (inactive),0.914 (inactive),0.843 (inactive),0.256,0.952 (inactive),0.055 (inactive),-0.251
COCCOC(=O)N1C(=O)[C@@]2(c3ccccc31)[C@H](c1ccc(O)cc1)N1[C@H](c3ccccc3)[C@H](c3ccccc3)OC(=O)[C@H]1[C@@H]2C(=O)Nc1nc2ccccc2s1,0.243,-1.67 (inactive),0.272 (inactive),-0.467 (inactive),2.42 (inactive),0.795,0.225,0.514,1.23,1.13,0.894 (inactive),0.541,1.31 (inactive),1.1 (inactive),0.109 (inactive),1.41 (inactive),0.172,1.41 (inactive),0.449 (inactive),1.41
COCCOC(=O)N1C(=O)[C@@]2(c3cc(C#CC4(O)CCCCCC4)ccc31)[C@H](c1ccccc1OCCO)N1[C@H](c3ccccc3)[C@H](c3ccccc3)OC(=O)[C@H]1[C@@H]2C(=O)N1CCN(c2ncccn2)CC1,0.839,-1.86 (inactive),-0.354 (inactive),0.155 (inactive),0.411 (inactive),0.356,0.153,0.456,0.699,0.678,0.888 (inactive),-0.0437,1.67 (inactive),1.31 (inactive),0.824 (inactive),0.712 (inactive),-0.0324,0.342 (inactive),0.386 (inactive),1.03
CC(C)C(=C=CC[C@@H](O)c1ccc(OCCO)cc1)C[C@@H](O)c1ccccn1,0.207,-0.661 (inactive),0.205 (inactive),0.145 (inactive),1.4 (inactive),0.0453,-0.231,0.75,0.205,2.26,-0.197 (inactive),-0.101,6.54 (inactive),0.977 (inactive),0.166 (inactive),0.479 (inactive),-0.652,0.0116 (inactive),0.26 (inactive),-0.124
O=C1C2C=CC(C(O)Cc3ccccc3)N(n3cnnc3)C2C(=O)N1Cc1ccccc1 (stereo not given),0.0769,0.0633 (inactive),0.0973 (inactive),-0.0696 (inactive),-0.413 (inactive),0.0646,-0.0118,-0.0992,1.05,-0.373,-1.07 (inactive),0.333,1.78 (inactive),1.06 (inactive),1.04 (inactive),0.587 (inactive),-0.309,-0.112 (inactive),-1.69 (inactive),-1.36
Cc1ccc(S[C@]2(C(=O)NCCCN(C)C)CC(=O)N(Cc3cc(C(F)(F)F)cc(C(F)(F)F)c3)[C@@H]2c2ccc(CO)cc2I)cc1,-0.116,-1.21 (inactive),0.463 (inactive),-0.994 (inactive),1.23 (inactive),-0.0724,0.172,-0.314,-0.88,-0.503,0.272 (inactive),1.37,3.48 (inactive),1.12 (inactive),-1.36 (inactive),0.303 (inactive),-0.232,1.28 (inactive),-1.25 (inactive),2.43
COCCCNC(=O)[C@@H]1c2ccccc2C(=O)N(Cc2ccccc2Cl)[C@H]1c1ccc(CO)cc1,-0.0355,-0.0743 (inactive),0.66 (inactive),-0.179 (inactive),-0.268 (inactive),0.128,0.326,0.494,0.857,0.861,2.51 (inactive),-0.121,1.62 (inactive),0.293 (inactive),0.621 (inactive),0.11 (inactive),-0.0671,-0.285 (inactive),0.986 (inactive),0.306
COC(=O)[C@H](Cc1ccccc1)N[C@@H](/C=C/C1CC1)[C@H](O)Cc1ccccc1,1.2,-0.389 (inactive),0.186 (inactive),1.31 (inactive),0.15 (inactive),0.648,-0.231,0.324,0.341,-0.21,0.0327 (inactive),-0.239,0.738 (inactive),0.229 (inactive),-0.592 (inactive),0.428 (inactive),-0.162,0.42 (inactive),-0.135 (inactive),-1.41
CN1C(=O)C2C=CC(C(O)C3CC=CCC3)N(N(c3ccccc3)c3ccccc3)C2C1=O (stereo not given),0.155,0.909 (inactive),0.472 (inactive),0.629 (inactive),0.47 (inactive),0.184,0.027,0.36,-0.368,0.0122,-0.866 (inactive),0.329,0.19 (inactive),1.01 (inactive),-0.255 (inactive),1.29 (inactive),-0.496,-0.625 (inactive),0.21 (inactive),0.224
O=C1O[C@H](c2ccccc2)[C@H](c2ccccc2)N2[C@H]1[C@@H](C(=O)N1CCCCCCC1)[C@]1(C(=O)Nc3ccc(C#CC4=CCCCC4)cc31)[C@H]2c1ccc(OCCO)cc1,1.79,-5.63 (inactive),-0.761 (inactive),0.182 (inactive),-0.617 (inactive),3.17,2.23,1.5,1.88,1.59,2.72 (inactive),2.88,10.2 (active),0.658 (inactive),1.08 (inactive),-1.25 (inactive),2.85,-0.708 (inactive),0.14 (inactive),-2.05
CC1(C)[C@@H]2CC(C(O)C3C=CC4C(=O)N(Cc5ccccc5)C(=O)C4N3n3cnnc3)=C[C@H]1C2 (stereo not given in full),0.253,-0.346 (inactive),0.132 (inactive),-0.126 (inactive),0.34 (inactive),0.512,-0.0375,1.49,1.33,0.414,-0.316 (inactive),0.0451,1.31 (inactive),1.24 (inactive),0.313 (inactive),0.927 (inactive),-0.688,-0.14 (inactive),0.741 (inactive),0.273
C=CCN1C(=O)[C@@]2(CC=C)N=C(c3ccc(OCCCO)cc3)O[C@H]2c2ccccc21,1.39,-3.88 (inactive),-0.776 (inactive),1.13 (inactive),-2.04 (inactive),0.26,0.33,0.537,0.658,1.47,1.92 (inactive),0.547,34.5 (active),30.9 (active),3.11 (inactive),9.88 (active),1.63,-2.21 (inactive),0.796 (inactive),-0.809
C=CCOC(=O)[C@H]1[C@@H]2C(=O)O[C@@H](c3ccccc3)[C@@H](c3ccccc3)N2[C@@H](c2ccc(OCCOC(=O)[C@H]3C[C@H]4C(=O)N[C@@H](CCCCNC(C)=O)C(=O)N4[C@H]3c3cccc(OCCO)c3)cc2)[C@]12C(=O)Nc1ccccc12,0.791,-1.1 (inactive),-0.292 (inactive),-1.08 (inactive),-0.908 (inactive),-0.365,-0.21,0.983,0.934,2.07,-0.0842 (inactive),0.179,3.6 (inactive),1.52 (inactive),3.95 (inactive),1.01 (inactive),-0.116,2.19 (inactive),1.93 (inactive),0.8
CCOC(=O)C[C@H]1[C@H](OC(=O)c2ccc(C(=O)c3ccccc3)cc2)[C@@H](NC(=O)c2ccccc2)c2cc(OCCCO)ccc2N1C(=O)Cc1ccc(OC)cc1,0.285,0.0963 (inactive),-0.0343 (inactive),2.75 (inactive),0.0836 (inactive),0.101,-0.0413,-0.0962,0.322,-0.0887,-0.126 (inactive),-0.185,3.37 (inactive),0.656 (inactive),-0.391 (inactive),0.259 (inactive),-0.0114,0.924 (inactive),0.983 (inactive),1.45
